For one test, the system named is AKT1. As to conditions: concentration: 1 μM, replicates: in singlicate; n = 1.
Turning to `Nc1n[nH]c2ncc(-c3ccccc3)cc12` [SB-517081], the “%Inh” value came to 0%.
On to `COc1cc(Nc2nccc(N3CCC(NC(=O)C4COc5ccccc5O4)C3)n2)cc(OC)c1OC` (stereo not drawn) [GSK1379761], for which the “%Inh” value is given as 0%.
`COc1cc2ncn(-c3cc(OCCCc4ccccc4)c(C(N)=O)s3)c2cc1OC` [GSK205189]: the “%Inh” value is 0%.
Regarding `CCC(=O)c1c(-c2ccccc2)c2cc(Cl)ccc2c(=O)n1Cc1cc(C(=O)NC2CC2)n(C)n1`, the “%Inh” value is 0%.
Turning to `C[C@@H]1CC[C@H](C(=O)NC2CCCCC2)CN1c1cc(-c2ccc3c(N)n[nH]c3c2)nc(N)n1` [GSK2291363], the “%Inh” value was 0%.
`CCc1ccc(-c2ccc3c(c2)-c2nn(C)cc2S(=O)(=O)N3C)cc1`: the “%Inh” value was 0%.
Still for that read-out and setting: under `Cc1nnc(-c2ccc(C)c(-c3ccc(C(=O)O)cc3)c2)o1` [GW608005] stands 0%.
On the same count and under the same terms, under `COc1cc(OC)cc(-c2cc3cnc(N)nc3nc2NC(=O)NC(C)(C)C)c1` stands 4%; under `COC(=O)c1c(-c2ccccc2)c2cc(Br)ccc2c(=O)n1Cc1ccc(S(C)(=O)=O)cc1`, 14%.
The same measure, in the same setting: with `Cl.NS(=O)(=O)c1cccc(Nc2cc(-c3ccc(F)cc3)n[nH]2)c1` [GW824645] the figure was 0%; with `CCC(=O)c1c(-c2ccccc2)c2cc(Cl)ccc2c(=O)n1Cc1cc(S(C)(=O)=O)n(CC(N)=O)n1`, 0%.
As for `COc1cc2nccc(Nc3ccc(OCc4ccc(NC(C)=O)cc4)cc3)c2cc1OC.Cl` [GW440135], the “%Inh” value is recorded as 6%.
On to `COc1cccc(C2=C(Nc3cccc(C(=O)O)c3)C(=O)NC2=O)c1` [SB-390770], for which the “%Inh” value turned out to be 2%.
Consider `CN1C(=O)C(Nc2cc(Cl)c(O)c(Cl)c2)=C(c2ccc(Cl)cc2)C1=O` [SB-404321], for which the “%Inh” value is 0%.
On the same count and under the same terms, under `O=C(Nc1n[nH]c2cc(-c3ccccc3F)ccc12)C1CC1` [SB-733371] stands 0%.
Same read-out and setting: with `COc1cc2nccc(Nc3cccc(Oc4ccccc4)c3)c2cc1OC.Cl` [GW284543] the figure was 0%; with `COc1cc2ncn(-c3cc(OCc4ccncc4)c(C(N)=O)s3)c2cc1OC` [GSK336313], 0%; with `Cc1ccc(Oc2ccc(Nc3ncnc4cc[nH]c34)cc2C)cn1`, 17%.
For the compound `COc1ccc(-n2cnc3c(N)ncnc32)cc1` [SKF-97236], the “%Inh” value was found to be 0%.
Consider `O=C(NCCNc1ccnc(Nc2ccc(F)cc2)n1)Nc1ccc2c(c1)OCO2` [GSK1379882], for which the “%Inh” value was found to be 0%.
Turning to `COc1ccc(-c2cc3c(C)nc(N)nc3n([C@H]3CC[C@H](O)CC3)c2=O)cn1`, the “%Inh” value came out at 0%.
For the compound `O=C(Nc1ccc2c(c1)OCO2)NC1CCN(c2ccnc(NCc3ccc(F)cc3)n2)CC1` [GSK1379859], the “%Inh” value stood at 0%.
For `O=c1cc(N2CCOCC2)nc2n(Cc3ccc(F)c(Cl)c3)ccn12` [GSK2297099], the “%Inh” value was found to be 0%.
As to `CCC(=O)c1c(-c2ccccc2)c2cc(Cl)ccc2c(=O)n1Cc1ccc(C(=O)O)cc1`, the “%Inh” value is on record as 0%.
Take `CCS(=O)c1ccc(-c2coc3ccc(-c4nnc(C)o4)cc23)cc1` (stereo not drawn): the “%Inh” value was 0%.
For `CC(C)(C)c1ccc(C(=O)Nc2cn3cc(-c4ccccc4)ccc3n2)cc1`, the “%Inh” value is given as 0%.
The same measure, in the same setting: under `Nc1nc(N)c2nc(-c3ccccc3)[nH]c2n1` [SKF-12778] stands 15%; under `Cc1nc(N(C)[C@H]2CN(C(=O)CC#N)CC[C@H]2C)c2cc[nH]c2n1`, 0%.
Still for that read-out and setting: under `CCC(=O)c1c(-c2ccccc2)c2cc(Cl)ccc2c(=O)n1Cc1cc(S(C)(=O)=O)n(CCC(C)(C)O)n1` stands 0%.
Consider `CCn1c(-c2nonc2N)nc2ccccc21` [SB-693162/GW549034], for which the “%Inh” value was determined as 0%.
As to `CCn1c(-c2ccoc2)nc2cnccc21` [SB-733887], the “%Inh” value is 0%.
The same measure, in the same setting: under `Cc1cccc(-c2cc(-c3c[nH]nc3-c3ccccn3)ccn2)c1` [GW679395] stands 0%; under `Nc1ncnc2c1ncn2-c1cccc(F)c1` [SKF-97560], 9%.
For `CN1C(=O)C(Nc2ccccc2)=C(c2ccccc2)C1=O` [SB-300079], the “%Inh” value was determined as 0%.
Consider `OCCCNc1nccc(-c2c(-c3cccc(C(F)(F)F)c3)nn3cc(C(F)(F)F)ccc23)n1` [GW630813], for which the “%Inh” value was 0%.
Turning to `COc1ccc(-c2cc3c(C)nc(N)nc3n([C@H]3CC[C@H](OCCO)CC3)c2=O)cn1`, the “%Inh” value is listed as 6%.

The subject of the next test is AKT2. As to conditions: concentration: 1 μM, replicates: in singlicate; n = 1.
As for `Nc1n[nH]c2ncc(-c3ccccc3)cc12` [SB-517081], the “%Inh” value came out at 12%.
For `COc1cc(Nc2nccc(N3CCC(NC(=O)C4COc5ccccc5O4)C3)n2)cc(OC)c1OC` (stereo not drawn) [GSK1379761], the “%Inh” value worked out at 9%.
As to `COc1cc2ncn(-c3cc(OCCCc4ccccc4)c(C(N)=O)s3)c2cc1OC` [GSK205189], the “%Inh” value was 2%.
As for `CCC(=O)c1c(-c2ccccc2)c2cc(Cl)ccc2c(=O)n1Cc1cc(C(=O)NC2CC2)n(C)n1`, the “%Inh” value worked out at 7%.
With `C[C@@H]1CC[C@H](C(=O)NC2CCCCC2)CN1c1cc(-c2ccc3c(N)n[nH]c3c2)nc(N)n1` [GSK2291363], the “%Inh” value was found to be 11%.
Take `CCc1ccc(-c2ccc3c(c2)-c2nn(C)cc2S(=O)(=O)N3C)cc1`: the “%Inh” value was 3%.
The same measure, in the same setting: under `Cc1nnc(-c2ccc(C)c(-c3ccc(C(=O)O)cc3)c2)o1` [GW608005] stands 6%; under `COc1cc(OC)cc(-c2cc3cnc(N)nc3nc2NC(=O)NC(C)(C)C)c1`, 11%.
On to `COC(=O)c1c(-c2ccccc2)c2cc(Br)ccc2c(=O)n1Cc1ccc(S(C)(=O)=O)cc1`, for which the “%Inh” value is given as 28%.
On the same count and under the same terms, with `Cl.NS(=O)(=O)c1cccc(Nc2cc(-c3ccc(F)cc3)n[nH]2)c1` [GW824645] the figure was 0%; with `CCC(=O)c1c(-c2ccccc2)c2cc(Cl)ccc2c(=O)n1Cc1cc(S(C)(=O)=O)n(CC(N)=O)n1`, 0%.
Same read-out and setting: under `COc1cc2nccc(Nc3ccc(OCc4ccc(NC(C)=O)cc4)cc3)c2cc1OC.Cl` [GW440135] stands 0%.
With `COc1cccc(C2=C(Nc3cccc(C(=O)O)c3)C(=O)NC2=O)c1` [SB-390770], the “%Inh” value turned out to be 0%.
On to `CN1C(=O)C(Nc2cc(Cl)c(O)c(Cl)c2)=C(c2ccc(Cl)cc2)C1=O` [SB-404321], for which the “%Inh” value was 0%.
For the compound `O=C(Nc1n[nH]c2cc(-c3ccccc3F)ccc12)C1CC1` [SB-733371], the “%Inh” value is 0%.
Same read-out and setting: with `COc1cc2nccc(Nc3cccc(Oc4ccccc4)c3)c2cc1OC.Cl` [GW284543] the figure was 7%; with `COc1cc2ncn(-c3cc(OCc4ccncc4)c(C(N)=O)s3)c2cc1OC` [GSK336313], 1%; with `Cc1ccc(Oc2ccc(Nc3ncnc4cc[nH]c34)cc2C)cn1`, 0%.
Same read-out and setting: under `COc1ccc(-n2cnc3c(N)ncnc32)cc1` [SKF-97236] stands 1%; under `O=C(NCCNc1ccnc(Nc2ccc(F)cc2)n1)Nc1ccc2c(c1)OCO2` [GSK1379882], 0%; under `COc1ccc(-c2cc3c(C)nc(N)nc3n([C@H]3CC[C@H](O)CC3)c2=O)cn1`, 0%.
On the same count and under the same terms, with `O=C(Nc1ccc2c(c1)OCO2)NC1CCN(c2ccnc(NCc3ccc(F)cc3)n2)CC1` [GSK1379859] the figure was 5%; with `O=c1cc(N2CCOCC2)nc2n(Cc3ccc(F)c(Cl)c3)ccn12` [GSK2297099], 13%.
For the compound `CCC(=O)c1c(-c2ccccc2)c2cc(Cl)ccc2c(=O)n1Cc1ccc(C(=O)O)cc1`, the “%Inh” value was found to be 0%.
Still for that read-out and setting: with `CCS(=O)c1ccc(-c2coc3ccc(-c4nnc(C)o4)cc23)cc1` (stereo not drawn) the figure was 0%; with `CC(C)(C)c1ccc(C(=O)Nc2cn3cc(-c4ccccc4)ccc3n2)cc1`, 0%.
Still for that read-out and setting: with `Nc1nc(N)c2nc(-c3ccccc3)[nH]c2n1` [SKF-12778] the figure was 8%.
Still for that read-out and setting: under `Cc1nc(N(C)[C@H]2CN(C(=O)CC#N)CC[C@H]2C)c2cc[nH]c2n1` stands 1%.
Regarding `CCC(=O)c1c(-c2ccccc2)c2cc(Cl)ccc2c(=O)n1Cc1cc(S(C)(=O)=O)n(CCC(C)(C)O)n1`, the “%Inh” value is reported as 14%.
As for `CCn1c(-c2nonc2N)nc2ccccc21` [SB-693162/GW549034], the “%Inh” value is reported as 1%.
Still for that read-out and setting: under `CCn1c(-c2ccoc2)nc2cnccc21` [SB-733887] stands 14%.
The same measure, in the same setting: with `Cc1cccc(-c2cc(-c3c[nH]nc3-c3ccccn3)ccn2)c1` [GW679395] the figure was 1%; with `Nc1ncnc2c1ncn2-c1cccc(F)c1` [SKF-97560], 12%.
Still for that read-out and setting: with `CN1C(=O)C(Nc2ccccc2)=C(c2ccccc2)C1=O` [SB-300079] the figure was 0%; with `OCCCNc1nccc(-c2c(-c3cccc(C(F)(F)F)c3)nn3cc(C(F)(F)F)ccc23)n1` [GW630813], 0%; with `COc1ccc(-c2cc3c(C)nc(N)nc3n([C@H]3CC[C@H](OCCO)CC3)c2=O)cn1`, 0%.

Source of the values: article PMC5540273 (PLoS ONE, 2017).
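Further: KINOMEscan kinase panel screen.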
